# Only some compounds are listed: those with a hit (about 0.4% of all), similar ones and a draw of the others.
# Cdc42 wt GTP – modulators (inhibitors or activators) of GTP binding to human Cdc42 wildtype; P60953; GST-Cdc42 beads, Bodipy-GTP binding, flow cytometry; actives lie on both sides; percent activity (GTP binding), % at 10 µM; hit rate 0.2% among 190,000;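 active means percent activity GTP binding at least 20 points away from the 100% baseline, either down as inhibitor or up as activator; inconclusive means compound flagged as likely green fluorescent from well-wide comparison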;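 further: median bead fluorescence of bound Bodipy-FL-GTP at 100 nM; 0% = excess unlabeled GTP control and 100% = no compound control; below 100% means less GTP binding so inhibitor and above means activator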
# Target sequence (P60953 whole entry, looked up): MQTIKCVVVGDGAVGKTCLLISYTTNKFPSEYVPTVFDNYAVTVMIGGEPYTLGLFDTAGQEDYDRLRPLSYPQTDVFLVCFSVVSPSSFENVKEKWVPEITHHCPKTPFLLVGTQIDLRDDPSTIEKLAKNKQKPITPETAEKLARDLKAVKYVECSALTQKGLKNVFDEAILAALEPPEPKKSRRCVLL
# Rab2 wt GTP – changes GTP binding to wildtype dog Rab2A, up or down. GST-Rab2 wt beads, Bodipy-GTP binding, flow cytometry. GTP binding activity, % at 10 µM. P61105. hit rate 0.19% among 190,000;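 active means GTP binding activity at least 20 points away from 100%, either lowered or raised; inconclusive means signal likely due to the compound's own green fluorescence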;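 further: 0% = beads with excess unlabeled GTP and 100% = no-compound control corrected for plate trend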
# Rab7 wt modul – dog Rab7 wildtype GTP binding, inhibitors and activators; GTP binding activity (percent of control), % at 10 µM; hit rate 0.055% among 190,000; AID 758; GST-Rab7 beads, fluorescent GTP binding, flow cytometry; actives lie on both sides; untreated = 100%, excess cold GTP = 0%;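 active means fluorescent GTP binding to Rab7 beads changed by at least 20 points from the 100% baseline, either direction, mostly lower; inconclusive means compound itself probably fluorescent, or too few beads counted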;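 further: median green fluorescence of bound Bodipy-FL-GTP per Rab7 bead population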
# HRas wt GTP – human HRas wildtype GTP binding, change in either direction; P01112; GST-Ras wt beads, Bodipy-FL-GTP binding, flow cytometry; actives lie on both sides; GTP binding activity, % at 10 µM; hit rate 0.14% among 190,000; AID 759;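 active means GTP binding activity at least 20% away from the 100% baseline, either lowered as inhibitor or raised as activator; inconclusive means flagged as likely green fluorescent, judged across all proteins in the well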;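 further: 0% = unlabeled GTP competition control and 100% = no-compound control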
# Target sequence (P01112 whole entry, looked up): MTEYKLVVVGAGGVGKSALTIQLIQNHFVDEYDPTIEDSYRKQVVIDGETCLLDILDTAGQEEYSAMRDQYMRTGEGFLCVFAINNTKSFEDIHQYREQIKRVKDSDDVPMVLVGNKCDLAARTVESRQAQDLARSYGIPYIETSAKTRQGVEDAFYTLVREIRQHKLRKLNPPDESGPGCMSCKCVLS
# Rac1 wt GTP bind – alters GTP binding to wildtype human Rac1 | GST-Rac1 beads, fluorescent GTP binding, flow cytometry; actives lie on both sides; 0 = cold GTP competed, 100 = untreated | GTP binding activity (% of control), % at 10 µM | hit rate 0.27% among 190,000 | AID 757;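 active means GTP binding activity at least 20 points away from the 100% control level, either lower or higher; inconclusive means compound flagged as likely green fluorescent, judged across all proteins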
# Rac1 mut GTP – human Rac1 activated mutant GTP binding change | P63000 | GST-Rac1 activated beads, fluorescent GTP binding, flow cytometry; actives lie on both sides; 100% means binding = to untreated wells | percent activity (GTP binding), % at 10 µM | hit rate 0.11% among 190,000;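 active means GTP binding at least 20 percentage points away from the 100% baseline, in either direction, so actives lie on both sides; inconclusive means Compound likely fluorescent itself, or too few beads counted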
# * hit, by the source's call; u = inconclusive; [ ] = another dose, or the depositor's remark.
SMILES,Cdc42 wt GTP,Rab2 wt GTP,Rab7 wt modul,HRas wt GTP,Rac1 wt GTP bind,Rac1 mut GTP
O=C(COC(=O)c1ccccc1NC(=O)C1CC1)c1ccc2c(c1)OCCO2,100,99,99,100,102,99
Clc1ccc(CNc2ccc3nnc(-c4ccccc4)n3n2)cc1,98,97,94,97,98,97
COc1ccc(C(=O)/C=C/Nc2ccc(S(=O)(=O)Nc3nc(C)cc(C)n3)cc2)cc1OC,89,88,92,91,79*,87
CNC(=O)COC(=O)c1cc(NC(=O)c2ccco2)c(OC)c(OC)c1,78*,80,87,81,83,87
CCN(CC)c1ccc(/C=N/NC(=O)c2cccc(N3CCCC3=O)c2)cc1,96,95,97,99,103,98
CC(C)(C)NC(=O)CSc1nccn1Cc1ccccc1,77*,85,90,86,75*,82
COc1ccc(/C=C2\SC(=S)NC2=O)cc1OS(=O)(=O)c1ccc(NC(C)=O)cc1,108,108,118,111,135*[activator],110
COC(CNC(=O)C1CCCN1C(=O)OCc1ccccc1)OC (stereo unspecified),119,116,115,115,121*[activator],117
COc1cccc(/C=N/Nc2nn3cnnc3c3ccccc23)c1O,58*,60*,77*,59*,70*,70*
N#Cc1c(C(F)(F)F)cc(-c2ccc(Cl)cc2)[nH]c1=O,76*,81,78*,81,78*,78*
Cc1sc2nc3ccc(NCc4ccco4)nn3c(=O)c2c1C,28*,27*,18*,34*,22*,30*
NS(=O)(=O)c1ccc(Nc2nc(-c3ccc(O)cc3O)cs2)cc1,77*,77*,87,78*,78*,86
CCOc1ccc(N(CC(=O)NCCc2ccc(Cl)cc2)S(=O)(=O)c2c(C)[nH]c(=O)[nH]c2=O)cc1,84,86,93,86,84,85
CSc1nnc(C)c(/C=C/Nc2ccc(F)cc2)n1,93,94,94,94,89,94
Cc1cc(C(=O)CSc2nn3c(=O)c(C(C)(C)C)nnc3s2)c(C)n1C,99,97,97,98,102,96
CS(=O)(=O)Nc1ccc(Br)cc1C(=O)c1ccccc1,69*,97,102,99,103,99
CCOc1cc(CN2CCC(CO)(Cc3cccc(C(F)(F)F)c3)CC2)ccc1OC,99,98,100,98,100,99
O=C(CCCCCNc1nc(=S)[nH]c2ccccc12)N1CCN(c2ccccn2)CC1,91,91,94,91,91,98
O=C(Nc1ccccc1)C1=C(c2ccccc2)S(=O)(=O)CCS1(=O)=O,77*,87,98,90,87,81
COC(=O)C1=C(C)NC(=O)/C1=C\c1cc(C)n(-c2ccccc2C)c1C,102,100,102,101,102,99
O=C1C(=O)c2ccc(-c3ccccc3)cc2-c2ccccc21,97,99,101,100,107,99
O=C(COC(=O)c1ccc2c(c1)C(=O)N(c1cccc3ncccc13)C2=O)c1ccc(Cl)cc1,89,83,90,90,82,86
CCN(CC)c1ccc2c(c1)oc(=O)c1c(Cl)cc(=O)oc12,88,89,93,89,87,78*
Cc1ccccc1NC(=O)c1cc2c(C)nc3ccccc3c2o1,88,88,92,90,84,90
COc1ccc2c(C)nc(N/C(N)=N/S(=O)(=O)c3ccc(C)cc3)nc2c1,84,87,95,88,77*,89
SMILES,Cdc42 wt GTP,Rab2 wt GTP,Rab7 wt modul,HRas wt GTP,Rac1 wt GTP bind,Rac1 mut GTP
O=c1c2ccc([N+](=O)[O-])cc2ncn1CCOc1ccccc1,84,79*,95,81,76*,87
Cc1ccc(N=Nc2c(N)[nH]n3c(=O)cc(C)nc23)cc1,88,81,92,87,75*,88
Cc1ccc(-n2[nH]c(C)c(C=Nc3ccc(Br)cn3)c2=O)cc1,100,97,105,98,101,95
Cc1c(CCC(=O)O)c(=O)oc2cc3occ(-c4ccc(F)cc4)c3cc12,80,81,86,83,68*,83
COc1cc(CCNc2ccc3nnc(-c4ccccc4)n3n2)cc(OC)c1OC,73*,74*,89,71*,73*,89
COc1cccc(CC(NC(C)=O)C(=O)NC2CCN(C(=O)C3CC3)CC2)c1OC (stereo unspecified),98,95,94,94,102,94
COc1ccccc1CNC(=O)c1c(N)n(CCCN2CCOCC2)c2nc3ccccc3nc12,80,82,87,84,78*,86
O=S(=O)(c1cccs1)N1CCC(CO)(Cc2ccc(Cl)cc2)CC1,98,100,102,100,97,96
O=C(O)c1ccc(/C=N/NC(=O)c2cc(-c3ccc4c5c(cccc35)CC4)n[nH]2)cc1,78*,80,92,84,76*,91
O=[N+]([O-])c1cc(Cc2ccccc2)cc(C=Nc2ccc(N3CCOCC3)cc2)c1O,78*,64*,71*,77*,75*,62*
O=C1NN(c2ccccc2)C(=O)/C1=C/c1ccc(-c2ccc(Cl)c(C(=O)O)c2)o1,87,87,93,88,88,84
Cc1nc(C(=O)NC(C)C)nn1-c1cc(Cl)cc(Cl)c1,98,95,92,97,97,100
COc1ccc(OC)c(-c2csc(N(CC3CCCO3)C(=O)Cc3ccccc3)n2)c1 (stereo unspecified),103,100,98,98,102,100
CCOC(=O)N1CCN(C(=O)CNC2CCCCCCC2)CC1,101,96,94,100,102,101
O=C(O)c1ccccc1COc1ccccc1Cl,109,108,109,108,119,110
Cc1cc(NC(=O)CN2CCc3ccccc3C2)nc2c1c(=O)oc1ccccc12,94,92,95,92,92,93
COc1ccc(C2N(Cc3ccccc3)CC(=O)N2/N=C(\C)c2ccccc2)cc1 (stereo unspecified),101,98,95,99,103,97
O=C(O)CC/C(=C\c1ccc(N2CCCC2)c([N+](=O)[O-])c1)c1nc2ccccc2s1,75*,74*,81,79*,82,75*

# High-throughput results as filed in PubChem BioAssay.
